Source: PubChem BioAssay (Tox21)
Several values for one entry are separate records, joined by “and”; a condition that tells them apart may be missing. Identical values can stand only once. Records with an inconclusive call do not appear. Where a call stands in place of a potency, no number is given. A number with no mark means an inactive call. Activity calls are given as the source filed them. The call rests on the fitted dose curve.

Assay: qHTS assay to identify small molecule antagonists of the sonic hedgehog signaling (Shh) pathway (AID 1259369); further: nearly all actives have a fitted effect of over 45% in size
Conditions: NIH/3T3 Gli1-Luc reporter, Shh antagonist, luminescence 24 h; series mostly up to 92.4 µM
Text: U.S. Tox21 Program National Center for Advancing Translational Sciences [NCATS] NIH Chemical Genomics Center [NCGC] U.S. Environmental Protection Agency [EPA] National Institutes of Environmental Health Sciences [NIEHS] National Toxicology Program [NTP] U.S. Food and Drug Administration [FDA] Tox21 Assay Overview: The sonic hedgehog (Shh) pathway is essential for normal embryonic development. Dysregulation of the Shh pathway can cause severe developmental defects in organs. Therefore chemicals that interfere with the pathway are potential developmental toxicants. A cell line designated 3T3Gli1-Luc (DMB/OARSA/CFSAN/FDA, Laurel, MD), a NIH/3T3 derived clone containing stably integrated Gli1-Luc reporter is used to detect chemical interference of the Shh pathway, by changes in the expression of the firefly Luc gene under the control of the Gli1 transcriptional response element. This cell line was used to screen Tox21 libraries for identifying and prioritizing the potential developmental toxicants that interfere Shh pathway. Conditioned medium-stimulated mode was used to screen for chemicals inhibiting Shh signaling.
Tox21 Assay Protocol Summary: 3T3 Gli1-Luc cells were dispensed at 2,000 per well in 5uL of culture medium into white solid bottom 1536-well plates (Greiner Bio-One, Monroe, NC) using a Multidrop Combi (Thermo Scientific, Waltham, MA) dispenser. The assay plates were incubated at 37 C and 5% CO2 for 4hr, and then 23nL of compounds dissolved in DMSO and positive control were transferred using a Pintool station (Wako, San Diego, CA). The compound transfer was followed by the addition of 1ul conditioned medium or assay buffer using two separate tips of Flying Reagent Dispenser (FRD, Aurora Discovery, San Diego, CA). The assay plates were incubated at 37C and 5% CO2 for 24hr. For luciferase read, 4uL of Amplite Luciferase reporter gene assay reagent (AAT Bioquest, Inc. Sunnyvale, CA) was added to each well of the assay plates using FRD and incubated at room temperature for 30min. The luminescence signal was measured using a ViewLux plate reader (Perkin Elmer, Shelton, CT).
Potency means the concentration at half of the fitted maximal effect.

Which Potency does the source give for `N#CCc1cccc(C(F)(F)F)c1` here?
Its Potency is “inactive”.

For `CCCCCc1ccc(N)cc1`, which Potency is on record?
The Potency was “inactive”.

Which Potency does the source give for `Nc1cnn([C@@H]2O[C@H](CO)[C@@H](O)[C@H]2O)c(=O)n1` here?
The Potency was “inactive”.

For `CC[C@@H]1C[C@H](N(Cc2cc(C(F)(F)F)cc(C(F)(F)F)c2)C(C)=O)c2cc(C(F)(F)F)ccc2N1C(=O)OC(C)C`, which Potency is on record?
The Potency was 9.69 µM (active).

Which Potency does the source give for `O=C(O)C(c1ccc(Cl)cc1)c1ccc(Cl)cc1` here?
The Potency was “inactive”.

For `COCCO`, which Potency is on record?
The Potency was “inactive”.

For `Nc1nc(N)c(-c2ccccc2)s1`, which Potency is on record?
The Potency was “inactive”.

For `O=C(NN1CCCC1)NS(=O)(=O)c1ccc(Cl)cc1`, which Potency is on record?
Its Potency is “inactive”.

Which Potency does the source give for `CC(=O)c1c(C)c([N+](=O)[O-])c(C(C)(C)C)c([N+](=O)[O-])c1C` here?
The Potency was “inactive”.

Which Potency does the source give for `C=CC[N+]1([C@H]2C[C@H]3[C@@H]4CC[C@H]5C[C@H](OC(C)=O)[C@@H](N6CCCCC6)C[C@]5(C)[C@H]4CC[C@]3(C)[C@H]2OC(=O)CC)CCCCC1` here?
The Potency was “inactive”.

With `N=C(N=C(N)N)N1CCOCC1` as the compound, how does the Potency read?
Its Potency is “inactive”.

For `Cn1sccc1=O`, which Potency is on record?
The Potency was 12.2 µM (active) and 3.06 µM (active).

For `COC(=O)C(C)=O`, which Potency is on record?
Its Potency is “inactive”.

With `CCCCCCCCC(CO)CCCCCC` (stereo not given) as the compound, how does the Potency read?
Its Potency is “inactive”.

Which Potency does the source give for `O=C(O)Cc1cc(I)c(Oc2ccc(O)c(I)c2)c(I)c1` here?
The Potency was “inactive”.

With `Nc1ccc(C(=O)N2CC3CC(CN(Cc4ccccc4)C3)C2)cc1` as the compound, how does the Potency read?
The Potency was “inactive”.

With `O=C(O)c1cccc(N(Cc2cccnc2)c2ccc(OC(F)F)c(OC(F)F)c2)c1` as the compound, how does the Potency read?
Its Potency is 0.969 µM (active).

With `O=C(O)/C=C/c1cnc[nH]1` as the compound, how does the Potency read?
Its Potency is “inactive”.

Which Potency does the source give for `Nc1nc(N)c2nc(CNc3ccc(C(=O)N[C@@H](CCC(=O)O)C(=O)O)cc3)cnc2n1` here?
The Potency was “inactive”.

With `O=C(NS(=O)(=O)/C=C/c1cccs1)c1ccc(F)cc1Br` as the compound, how does the Potency read?
The Potency was “inactive”.

Which Potency does the source give for `N[C@H]1C(O)O[C@H](CO)[C@H](O)[C@@H]1O` (stereo not given in full) here?
The Potency was “inactive”.

Which Potency does the source give for `CC(C(=O)O)c1ccc(C(=O)c2ccccc2)s1` (stereo not given) here?
Its Potency is “inactive”.

For `NC1CCN(c2nc3c(cc2F)c(=O)c(C(=O)O)cn3-c2ccc(F)cc2F)C1` (stereo not given), which Potency is on record?
Its Potency is “inactive”.

For `CCCC[C@H]1CN(CC2CCOCC2)C(=O)OC12CCN(C1(C)CCN(C(=O)c3c(C)ncnc3C)CC1)CC2`, which Potency is on record?
The Potency was “inactive”.

With `O=C(CCN1CCN2CCCC2C1)N1c2ccccc2Sc2ccc(Cl)cc21` (stereo not given) as the compound, how does the activity change, negative = inhibition read?
Its activity change, negative = inhibition is -18.5% [at 19 µM].

With `CC(C)c1cccc(C(C)C)c1NC(=O)NS(=O)(=O)c1cc(C(C)(C)O)co1` as the compound, how does the Potency read?
Its Potency is “inactive”.

For `CCCCCOC(=O)c1ccc(O)cc1`, which Potency is on record?
Its Potency is 39 µM (active).

For `CC(C)(C)c1cc(CCC(=O)OCC(COC(=O)CCc2cc(C(C)(C)C)c(O)c(C(C)(C)C)c2)(COC(=O)CCc2cc(C(C)(C)C)c(O)c(C(C)(C)C)c2)COC(=O)CCc2cc(C(C)(C)C)c(O)c(C(C)(C)C)c2)cc(C(C)(C)C)c1O`, which Potency is on record?
The Potency was “inactive”.

Which Potency does the source give for `CC(C)CCCC(C)CCO` (stereo not given) here?
The Potency was 61.1 µM (active).

Which Potency does the source give for `CCCc1ccccc1` here?
Its Potency is “inactive”.

With `CC(=O)N(CC(=O)N(C)C)c1ccccc1` as the compound, how does the Potency read?
The Potency was “inactive”.

Which Potency does the source give for `CCCC(=O)OCC` here?
The Potency was 68.6 µM (active).

For `O=S1(=O)c2cccc3cccc(c23)N1CCCN1CCN(c2ccc(F)cc2)CC1`, which Potency is on record?
The Potency was “inactive”.

Which Potency does the source give for `CCCOc1ccc2nc(NC(=O)OC)[nH]c2c1` here?
Its Potency is “inactive”.

Which Potency does the source give for `NC(N)=NN=C(/C=C/c1ccc([N+](=O)[O-])o1)/C=C/c1ccc([N+](=O)[O-])o1` here?
Its Potency is 2.98 µM (active).

With `CCCCCCCCCCCCCCCCCBr` as the compound, how does the activity change, negative = inhibition read?
The activity change, negative = inhibition was -0.552% [at 19 µM].

For `CCN(CC)CCOC(=O)C1(c2ccccc2)CCCC1`, which Potency is on record?
The Potency was “inactive”.

For `CC(=O)O[C@@H]1C(=O)O[C@@H]2[C@H]1OC(=O)[C@@H]2OC(C)=O`, which Potency is on record?
The Potency was “inactive”.

Which Potency does the source give for `CCOC(=O)[C@H](CCc1ccccc1)N[C@H]1CCc2ccccc2N(CC(=O)O)C1=O` here?
Its Potency is “inactive”.

With `COC(=O)CSc1cc(N=c2sc(=O)n3n2CCCC3)c(F)cc1Cl` as the compound, how does the Potency read?
Its Potency is “inactive”.
